SMILES strings stand for the structures. About 140 (9.3%) of roughly 1,500 compounds were called active. How the calls were made is not given here. Not all results are given here.

This experiment in a line: AlphaScreen signal interference with preloaded methylated product, dose response, artefact control for NSD2 inhibitor project, biochemical, cherry-picked samples (AID 1053174). The note with it: AlphaScreen artifact counterscreen, preloaded methylated H4 peptide; series mostly up to 10 µM. (In general: In Alpha technology, singlet oxygen from a donor bead excites a nearby acceptor bead.)
For `CCOC(=O)c1nnn(-c2nonc2OC)c1-c1ccccc1`, the AC35 entry is “inactive”.
For the molecule `C(=N/Nc1cc(N2CCOCC2)nc(N2CCOCC2)n1)/c1ccccc1`, the AC35 entry is “inactive”.
For `O=C1C(Cl)=C(Oc2ccccc2)C(=O)c2ccccc21` the value was “inactive”.
The same measure for `O=C(CSc1nnc(-c2ccccc2O)o1)NC1CCCCC1`: “inactive”.
As for `COC(=O)[C@H](Cc1ccccc1)NC(=O)Nc1ccc(S(N)(=O)=O)cc1`, the AC35 result is “inactive”.
The same measure for `Cc1[nH][nH]c(=O)c1C(c1ccc2c(c1)OCO2)c1c(C)[nH][nH]c1=O`: “inactive”; for `O=C(Cn1cc(C(F)(F)F)ccc1=O)Nc1ccc2c(c1)OCCO2`: “inactive”; for `O=c1ccc2c(-c3ccccc3S(=O)(=O)O)c3ccc(O)c(O)c3oc-2c1O`: 0.557 µM (active).
The same measure for `N#Cc1ccc(CSc2ncccn2)cc1`: “inactive”; for `CC1CCN(CCC(=O)Nc2ccccc2)CC1`: “inactive”; for `CCN1CCCC1CNc1ncnc2c1[nH]c1ccc(F)cc12` (stereo unspecified): “inactive”.
As for `O=C(NNC(=O)c1ccc(Cl)nc1)c1ccc(Br)cc1`, the AC35 result is “inactive”.
On to `CCOc1ccccc1Nc1nnc(SCc2ccc(C(=O)OC)o2)s1`, for which the AC35 entry was “inactive”.
Regarding `COC(=O)c1nc(NC(=O)c2ccccc2)n[nH]1`, the AC35 result was “inactive”.
For `O=C(NCc1ccco1)c1nc(-c2ccccc2)n(-c2ccccc2)n1` the value was “inactive”; for `COc1ccccc1N(C)S(=O)(=O)c1ccc(C(=O)NC2CCCCCC2)cc1`, “inactive”.
The same measure for `Cc1c(CC(=O)N2CCN(C(=O)C3COc4ccccc4O3)CC2)c(=O)oc2c(O)c(O)ccc12` (stereo unspecified): “inactive”; for `Cc1ccc(S(=O)(=O)/N=C2\C=C(NS(=O)(=O)c3ccc(C)cc3)C(=O)c3ccccc32)cc1`: 9.17 µM (active).
The same measure for `Cc1[nH][nH]c(=O)c1C(c1ccc(-c2ccc(Cl)cc2)o1)c1c(C)[nH][nH]c1=O`: “inactive”; for `CCOc1ccc(C(CC(=O)O)NC(=O)C23CC4CC(CC(C4)C2)C3)cc1OC` (stereo unspecified): “inactive”; for `C=CCn1c(=NC(=O)c2ccc(S(=O)(=O)N3CCCC3)cc2)sc2cc(NC(C)=O)ccc21`: “inactive”.
On to `CC(=O)c1cc(-c2ccccc2)n(CC(=O)NC2CCCCC2)c1C`, for which the AC35 result is “inactive”.
Regarding `O=C1C=CC(=O)N1c1ccc(N2CCCCC2)cc1`, the AC35 entry is “inactive”.
Regarding `CCN(CC)S(=O)(=O)c1ccc(N2CCN(C)CC2)c(NC(=O)Nc2ccccc2F)c1`, the AC35 result was “inactive”.
The same measure for `CCN(CC)CCOc1ccc2c(c1)C(=NNC(=O)c1ccccn1)c1cc(OCCN(CC)CC)ccc1-2`: “inactive”; for `C/C(=N/NC(=O)CCc1ccccc1)c1ccco1`: “inactive”; for `C=CCNCCCCOc1ccccc1`: “inactive”.
As for `CCOC(=O)c1c(C)[nH]c2c1-c1ccccc1C(=O)C2=O`, the AC35 entry was “inactive”.
The same measure for `CN(C(=O)CN1C(=O)S/C(=C\c2ccccc2F)C1=O)C1CCS(=O)(=O)C1` (stereo unspecified): “inactive”; for `Cc1cccc(OCCC(=O)Nc2ccccc2C(N)=O)c1`: “inactive”.
For `NC1=CC(=O)C(=O)c2cccnc21` the value was “inactive”; for `COC(=O)CCCCC1=CCC2C(=O)C=C(O)C2C1` (stereo unspecified), “inactive”.
For `CCNC(=O)C1(C)CCCN(C(=O)c2ccc3ccccc3n2)C1` (stereo unspecified) the value was “inactive”; for `C=CCc1cccc2cc(C(=O)Nc3ccc(NC(C)=O)cc3)c(=O)oc12`, “inactive”; for `Cc1cc(=O)[nH]c(N/N=C/c2c(C)nn(-c3ccccc3Cl)c2Cl)n1`, “inactive”.
As to `CC(=O)N(C1=C(Cl)C(=O)c2ccccc2C1=O)c1ccc(C(=O)O)cc1`, the AC35 entry was “inactive”.
Take `O=C(CNC(=O)c1ccccc1)Oc1ccc([N+](=O)[O-])cc1`: the AC35 entry was “inactive”.
For `O=C(/C=C/c1ccc(Cl)cc1Cl)NCc1ccco1` the value was “inactive”; for `COc1cc(C(=O)Nn2c(O)c(C3=c4ccccc4=NC3=O)sc2=S)ccc1O`, “inactive”; for `CC(C)(C)CC(=O)Nc1nnc(SCC(=O)NCc2cccs2)s1`, “inactive”.
The same measure for `Cc1ccc(/C=N/NC(=O)c2cc3ccccc3cc2O)o1`: “inactive”; for `Cc1ccc(C(=O)Cn2cc([N+](=O)[O-])nc2C)cc1`: “inactive”; for `Cc1sc2ncnc(SCC(=O)Nc3ccc(CN4CCCC4)cc3)c2c1C`: “inactive”.
For `O=[N+]([O-])c1ccccc1Nc1ccc(O)cc1` the value was “inactive”; for `COc1ccc(OC)c(-c2csc(-c3cccs3)n2)c1`, “inactive”.
Turning to `O=C1Nc2cc(C(=O)N3CCC(N4CCCCC4)CC3)ccc2S/C1=C\c1ccccc1`, the AC35 result is “inactive”.
For `Cc1ccnc(N2CCC(C(=O)NC3CCCCCC3)CC2)n1` the value was “inactive”; for `Cn1ncc2c(Nc3cccc4ccccc34)ncnc21`, “inactive”.
For `Cc1[nH]n(-c2ccccc2)c(=O)c1N=Nc1ccccc1C(=O)N1CCCCC1` the value was “inactive”; for `Cc1ccccc1-n1nc(C)c2c1N=C1C(Cl)=CC(Cl)=CN1C2c1ccc(C(=O)O)cc1` (stereo unspecified), “inactive”.
The same measure for `Cc1ccc(-c2ccc(/C=N/NC(=O)CN3CCOCC3)o2)cc1[N+](=O)[O-]`: “inactive”; for `COc1ccc(S(=O)(=O)N2CCCC(C(=O)NCCCn3ccnc3)C2)cc1OC` (stereo unspecified): “inactive”.
For the molecule `O=c1[nH]c(CN2CCOCC2)nc2cc(Cl)ccc12`, the AC35 entry was “inactive”.
For `CCOC(=O)c1c(C)[nH]c(C(=O)NCCN2CCOCC2)c1C` the value was “inactive”; for `CCC1=[N+]([O-])C(C)(/C(C)=N\O)N(O)C1(C)C` (stereo unspecified), “inactive”.
As to `COc1ccc(NC(=O)Cn2nnc(C(=O)NCCc3ccc(OC)c(OC)c3)c2N)cc1`, the AC35 result was “inactive”.
In the case of `CS(=O)(=O)N(CC(=O)NCc1ccco1)c1ccc2c(c1)OCO2`, the AC35 entry is “inactive”.
On to `COCC(C)n1c(SCC(=O)NC2CCCCC2C)nc2ccccc2c1=O` (stereo unspecified), for which the AC35 entry is “inactive”.
For `COc1ccc(NC(=O)C2Cc3c(-c4ccc(Cl)cc4)ccnc3O2)cc1` (stereo unspecified) the value was “inactive”.
On to `Oc1ccc(CNc2ccccc2O)cc1`, for which the AC35 entry was “inactive”.
The same measure for `CCOc1cc(/C=C/C(=O)OCC(=O)NCCN2C(=O)CSC2=O)ccc1OCC(C)C`: “inactive”; for `O=C(CN1C(=O)c2ccc([N+](=O)[O-])cc2C1=O)Nc1nnc(C2CC2)s1`: “inactive”; for `Clc1ccc(C2=CSC3=Nc4cccc5cccc(c45)N23)cc1`: “inactive”.
The same measure for `CCN(CC)CCCNC(=O)c1cc(-c2cccc(Cl)c2)on1`: “inactive”; for `CCN(CC)CCCC(C)n1c2nc(=O)[nH]c(=O)c-2nc2cc(Cl)ccc21` (stereo unspecified): “inactive”; for `Cc1ccc(S(=O)(=O)N(C)C)cc1NC(=O)/C=C/c1cccs1`: “inactive”.
